# In the library only some 3.7% were active in any assay of this set; here they are far more common.
# NTMT1 inh – Primary qHTS for Inhibitors of N-terminal methyltransferase 1 (NTMT1): MTaseGlo Assay; AID 1645870, 2021; actives 2.5% (n = 59,000); N-terminal Xaa-Pro-Lys N-methyltransferase 1 (Homo sapiens), Q9BV86; Potency, µM (series often up to 114 µM), for the others: at the top dose activity change, negative = inhibition, hits mostly inhibitors; NTMT1 MTase-Glo SAH luminescence, purified enzyme;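 also: potency is read from the fitted curve at half-maximal effect; plate controls were DMSO vehicle for no effect and no enzyme for full effect; nearly all actives have a fitted effect of over 65% in size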
# Target sequence (Q9BV86 whole entry, looked up): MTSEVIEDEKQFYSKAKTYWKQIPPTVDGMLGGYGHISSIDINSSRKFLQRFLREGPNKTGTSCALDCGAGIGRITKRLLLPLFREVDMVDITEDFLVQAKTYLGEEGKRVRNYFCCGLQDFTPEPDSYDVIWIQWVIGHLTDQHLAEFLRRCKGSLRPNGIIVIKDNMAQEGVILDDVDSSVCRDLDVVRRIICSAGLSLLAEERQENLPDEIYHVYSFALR
# TSG101-PTAP inh – qHTS Validation Assay for Inhibitors of HIV-1 Budding by Blocking the Interaction of PTAP/TSG101: Sytravon Library Screen; Tumor susceptibility gene 101 protein (Homo sapiens), Q99816; 44,000 tested, under 10 active; AID 1347069, 2019; Fluorescence polarization, FITC-PTAP peptide/Tsg101, 20 min; Potency, µM (series often up to 115 µM), usual class: inhibitors; also: potency is read from the fitted curve at half-maximal effect; 0% is about no effect
#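 Fluorescence polarization: Tsg101 binding domain (10 uM final) in 10 mM HEPES pH 7.5, 0.15 M NaCl, 0.01% Tween 20, 3 mM EDTA, 0.1 mM TCEP; compounds pinned; FITC-PTAP peptide 50 nM final; 20 min, r.t.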
# GALK inh – qHTS Assay for Inhibitors of Human Galactokinase (GALK): NCGC Sytravon Library Screen. 44,000 tested, under 10 active. AID 1347072, 2019. Potency, µM (highest dose often 57.5 µM), for the others: at the highest dose activity, negative = inhibition, most hits filed as inhibitors. P51570. recombinant GALK, Kinase-Glo ATP luminescence, 1 h;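 also: plate controls were full GALK reaction for no effect and reaction lacking GALK for full effect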
#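 Compounds were pinned into ATP buffer, then GALK-galactose mix was added (final 5 nM enzyme, 35 uM ATP, 100 uM galactose, pH 8.0). After 1 h at room temperature, Kinase-Glo Plus was added and luminescence read.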
# FH mod – Identification of activators of human fumarate hydratase by quantitative high-throughput screening | Fumarate hydratase, mitochondrial (Homo sapiens), P07954 | FH coupled MDH/diaphorase resazurin fluorescence, 15 min | Potency, µM (series often up to 79.9 µM), without a hit: at the top dose activity change, negative = inhibition, most hits filed as inhibitors | actives 0.22% (n = 54,000); also: potency is read from the fitted curve at half-maximal effect; % is scaled to controls: 0 for no effect and ±100 for the full control effect; the screen sought activators but most active calls are inhibition curves; nearly all actives have a fitted effect of over 45% in size
# GPR32 ag – qHTS for Agonists of Human Resolvin D1 Receptor DRV1; CHO-K1 GPR32 beta-arrestin PathHunter luminescence, 90 min; zero percent set by DMSO-only wells; actives 2.5% (n = 48,000); Probable G-protein coupled receptor 32 (Homo sapiens), O75388; activation, % at 76.9 µM;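 active = activation of at least 60% and not above a set upper limit, about 1 call in 100 departs from these limits; inconclusive = activation of 40% to 60%, or above that upper limit; inactive = activation under 40%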; also: 0% is about no effect
# Target sequence (O75388 whole entry, looked up): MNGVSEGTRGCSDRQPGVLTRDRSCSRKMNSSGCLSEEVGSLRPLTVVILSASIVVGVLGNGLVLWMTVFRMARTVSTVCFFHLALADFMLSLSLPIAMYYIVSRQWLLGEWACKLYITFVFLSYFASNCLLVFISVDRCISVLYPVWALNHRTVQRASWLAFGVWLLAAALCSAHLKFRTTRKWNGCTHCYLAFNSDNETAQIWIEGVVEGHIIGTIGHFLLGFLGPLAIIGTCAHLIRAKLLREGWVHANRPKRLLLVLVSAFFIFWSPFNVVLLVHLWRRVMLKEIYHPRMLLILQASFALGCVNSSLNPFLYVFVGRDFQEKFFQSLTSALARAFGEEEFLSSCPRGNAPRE
#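 GPR32 activation in stably transfected CHO-K1 cells, detected as beta-arrestin recruitment by enzyme-fragment complementation. Compound exposure: 90 min, 37 °C.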
# B2AR arrestin ag – qHTS assay of beta-arrestin-biased ligands of beta2-adrenergic receptor: NCGC Sytravon Library Screen. 44,000 tested, under 10 active. Potency, µM (top dose mostly 46.1 µM), most hits filed as activators. Beta-2 adrenergic receptor (Homo sapiens), P07550. AID 1347077, 2019. HTLA Tango cells, beta-arrestin recruitment, luciferase luminescence, 18 h;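 also: potency is read from the fitted curve at half-maximal effect; 0% = DMSO and full agonism = EC100 isoproterenol or metaproterenol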
#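 First, Tango cells carrying beta2-AR and beta-arrestin fusions received compound up to 46 microM. After 18 hr at 37 degrees C, luciferase substrate was added for 15 minutes, then luminescence gave %Activity for curve fitting.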
# * = called active by the depositor; i = inactive; ? = inconclusive; . = no result given; ! = a repeat was not active; [ ] = dose if it differs, or a comment. Unless noted, calls follow the shape of the dose curve; as a rule, active = well fitted curve in the direction sought with a large enough effect; inconclusive = small, poorly fitted or top-dose-only effect, or another doubt; inactive = no such curve, though single readings can be large; an effect the other way counts as inactive or inconclusive.
SMILES,NTMT1 inh,TSG101-PTAP inh,GALK inh,FH mod,GPR32 ag,B2AR arrestin ag
CCc1ccc(-c2nn(-c3ccc(OC)cc3)c3c2cnc2ccc(OC)cc23)cc1,-14.4%,i,7.4%,?,-1.9,i
CCOC(=O)c1c(-c2ccccc2)oc2ccc(OCc3cccc(Br)c3)cc12,17.6%,i,0.1%,3.7%,-13.6,i
CN1CCN(C2CCC(n3cc(-c4ccc(Oc5ccccc5)cc4)c4c(N)ncnc43)CC2)CC1 (centres undefined),28.2µM*!,.,.,13.6%,.,.
CC1(C)C[C@H](O)C[C@@]2(C)OC(=O)C=C12,-14.6%,.,.,-12.6%,.,.
CCCN1CCCc2cc(CN(CCCN3CCOCC3)C(=O)Nc3ccc(Cl)c(Cl)c3)ccc21,79.4µM*,i,-1.1%,?,0.0,i
CN(C)CCN(Cc1ccccc1)C(=O)c1cc(-c2ccc(F)cc2)n2nc(C(C)(C)C)cc2n1,?,.,.,-18.3%,.,.
COc1ccc(CNc2ccc(S(=O)(=O)Nc3nccs3)cc2)cc1O,3.9%,.,.,.,.,.
Cc1ccc2[nH]cc(C(c3ccccc3)c3ccc(Cl)s3)c2c1 (centres undefined),12.4%,i,1.8%,?,30.9,i
Cc1ccc(CNc2c(C)c(C)nc3nncn23)cc1,-0.5%,i,1.5%,-1.0%,?,i
N#Cc1cc(NC(=O)C(=O)O)c(Cl)c(NC(=O)C(=O)O)c1,15.8µM*,.,.,-5.1%[53.3 µM],-16.0,.
O=C1Cc2cc(S(=O)(=O)N3CCN(c4ccc(CO)cc4)CC3)ccc2N1,50.1µM*,.,.,.,.,.
Cc1ccc2nc(NS(=O)(=O)c3ccc(Cl)cc3)c(Nc3ccc(C(=O)O)cc3)nc2c1,-2.2%,i,-0.1%,?,83.2*,i
CC(=O)Nc1sc2c(c1-c1cccc3c1sc1ccccc13)CCNC2,-5.2%,.,.,.,.,.
C[C@@H]1O[C@@H](O[C@H]2CC[C@@]3(C)C(CC[C@]4(C)C3CC=C3[C@@H]5CC(C)(C)CC[C@]5(C(=O)O[C@@H]5O[C@H](CO)[C@@H](O)[C@H](O)[C@H]5O)CC[C@]34C)[C@]2(C)CO)[C@H](O)[C@H](O[C@@H]2O[C@H](CO)[C@@H](O)[C@H](O)[C@H]2O)[C@H]1O (some centres undefined),?,.,.,-1.6%[20.6 µM],.,.
CC(=O)c1cccc(NS(=O)(=O)c2cccc(S(=O)(=O)c3ccc(Br)cc3)c2)c1,-6.5%,i,-18.9%,-16.1%,62.9*,i
CN(c1ccccc1)S(=O)(=O)c1nnc(NC(=O)c2ccco2)s1,9.2%,i,0.7%,9.9%,92.8*,i
CCOc1ccc(CCNC(=O)CSc2n[nH]c(-c3ccccc3)n2)cc1OCC,5.6%,i,3.5%,6.31µM*,-6.1,i
O=Cc1ccc(O)c(O)c1O,17.8µM*,.,.,15.5µM*,-6.6,.
CC1CCN(S(=O)(=O)c2nnc(NC(=O)c3cccc(F)c3)s2)CC1,23.8%,i,-2.6%,-1.0%,42.7,i
O=C1CCCC2=C1C(c1[nH]ncc1Cl)N=C(Nc1nc3cc(Cl)ccc3o1)N2 (centres undefined),-3.0%[57.5 µM],.,.,.,.,.
COc1cc(N2CCC(N(C)C)CC2)ccc1Nc1ncc(Cl)c(Nc2ccccc2P(C)(C)=O)n1,?,.,.,-1.4%,.,.
COc1ccc2c(c1)CN(C(=O)CCN1CCC(Cc3ccccc3)CC1)CCS2,16.0%[29.8 µM],.,.,?,.,.
Cc1cc(C)cc(NC(=O)CN(C)S(=O)(=O)c2ccc3[nH]c4c(c3c2)CCCC4)c1,?,i,-3.5%,?,15.4,i
Cc1ccc2nc3sc(C(=O)N4CCOCC4)cc3cc2c1,0.6%[57.5 µM],.,.,.,.,.
O=S(=O)(Nc1cccc(Cl)c1)c1ccc2[nH]c3c(c2c1)CCCCCC3,-4.7%,i,-4.0%,?,61.7*,i
SMILES,NTMT1 inh,TSG101-PTAP inh,GALK inh,FH mod,GPR32 ag,B2AR arrestin ag
Cc1cccc(NC(=O)c2sc3nc4c(cc3c2N)CN(C(C)C)CC4)c1,?,i,1.2%,0.3%,-3.4,i
CN1CCc2nc3sc(C(=O)Nc4c(F)cccc4F)c(N)c3cc2C1,-0.3%,i,8.6%,-10.9%,0.5,i
N#Cc1ccc(Cn2cncc2CN2CCN(c3cccc(Cl)c3)C(=O)C2)cc1,-17.1%,.,.,.,.,.
Cn1nc(-c2ccc(OCC(=O)Nc3cccc(C(F)(F)F)c3)cc2)c2ccccc2c1=O,-5.6%,i,3.2%,1.7%,84.7*,i
OCc1ccccc1O,37.2%[57.5 µM],.,.,0.0%[53.3 µM],-20.8,.
O=S(=O)(Nc1ccccc1)c1ccc(NCc2ccc(Br)cc2O)cc1,2.5%,.,.,.,.,.
Cc1nc2scc(C)n2c(=O)c1S(=O)(=O)Nc1ccc(N2CCN(S(C)(=O)=O)CC2)cc1,.,i,-0.5%,.,79.6*,i
COc1cc(OC)cc(-c2nc3nc(C)c(CCC(=O)Nc4ccc(F)cc4F)c(C)n3n2)c1,89.1µM*,i,-0.2%,-12.7%,0.4,i
CO[C@H]1O[C@@H]2O[C@@]3(C)CCC4[C@H](C)CCC([C@H]1C)[C@]42OO3 (some centres undefined),3.2%[57.5 µM],.,.,3.0%,.,.
CC(=O)c1cccc(NC(=O)CN2C(=O)c3ccccc3Sc3ncccc32)c1,-2.1%,i,3.4%,-8.7%,71.5*,i
COc1ccc(-c2nc3ccccc3o2)cc1NC(=O)c1cccnc1,-5.6%,i,2.8%,-5.7%,86.1*,i
N[C@@H](Cc1ccc(O)c(O)c1)C(=O)O,-19.6%,.,.,-26.6%[53.3 µM],2.1,.
CCOc1ccc(-n2c(SCC(=O)N3CCCCCC3)nc3c([nH]c4ccccc43)c2=O)cc1,?,i,3.3%,-17.0%,-3.0,i
Nc1cccc(-c2cc3c(Oc4cccc(O)c4)ncnc3[nH]2)c1,22.4µM*!,.,.,-0.7%,.,.
CNC(=O)[C@H]1O[C@@H](n2cnc3c(NCc4ccc(N)cc4)ncnc32)[C@H](O)C1O (some centres undefined),.,.,.,-21.2%[53.3 µM],.,.
CCC(=O)N1c2ccccc2CC1C(=O)NCCN1CCN(c2cc(Cl)ccc2C)CC1 (centres undefined),-4.4%,i,0.1%,-4.2%,68.5*,i
C=Cc1ccc(Cn2c(C)c(CNCCc3ccc(OCC)cc3)c(C(=O)O)c2C)cc1,-17.8%,i,-0.9%,-2.0%,67.5*,i
CN(C)c1ccc(C(=C2C=CC(=[N+](C)C)C=C2)c2ccccc2)cc1,22.4µM*,.,.,?,95.0*,.
CC(=O)N1c2ccc(S(=O)(=O)NCCC(=O)Nc3ccc(Br)c(C)c3)cc2CC1C (centres undefined),-1.1%,i,2.7%,-15.0%,69.2*,i
O=C(Nc1nnc(S(=O)(=O)N2CCCc3ccccc32)s1)c1cccc(Cl)c1,15.6%,i,2.9%,-17.7%,73.8*,i
CCOC(=O)N1CCC(n2c(=O)[nH]c3cc(Cl)ccc32)CC1,33.0%[57.5 µM],.,.,-4.9%[53.3 µM],72.2*,.
Cn1nc(-c2ccc(N3CCCCC3)c(NC(=O)c3ccc(Cl)cc3)c2)c2ccccc2c1=O,14.9%,i,2.6%,-4.1%,-0.5,i
CCOC(=O)C1CCN(C(=O)C(C)(C)NC(=O)Nc2ccc3sccc3c2)CC1,4.8%[57.5 µM],.,.,.,.,.

# High-throughput results (PubChem)
